Laboratory results: the supplement of paper PMC12669032

tested on: Bacteroides thetaiotaomicron; test: growth AUC relative to DMSO control (median of replicates) (fraction); higher = more growth (less inhibition), active = hit call of the paper; details: 20 µM; 24 h;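 active = AUC reduced over 20% with Padj below 0.05 in at least 2 of 3 replicates; inactive = otherwise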
How it was run: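 Gut bacteria were grown singly in mGAM at 37 °C without oxygen, from OD600 0.05, alongside 20 µM compound in 1% DMSO, and OD600 was read each hour for 24 h. Area under the growth curve was normalised to the median of solvent-only wells per plate, or to row and column medians on the industrial chemical plate. The minimum OD was set to 0 beforehand, and the reported value is the median of three biological replicates grown on separate days.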

Structure (SMILES) | growth AUC
CC(C)c1cccc2c(=O)c3ccccc3sc12 | 0.963 (inactive)
CP(=O)(O)CCC(=O)O | 1.03 (inactive)
ClC(COCC(Cl)C(Cl)(Cl)Cl)C(Cl)(Cl)Cl (stereo not drawn) | 0.91 (inactive)
CCc1cccc(C)c1N(C(=O)CS(=O)(=O)[O-])C(C)COC.[Na+] (stereo not drawn) | 0.727 (active)
COCC(=O)N(c1c(C)cccc1C(=O)O)C(C)C(=O)O (stereo not drawn) | 0.967 (inactive)
COC(=O)C(C)Oc1ccc(Oc2ccc(C(F)(F)F)cn2)cc1 (stereo not drawn) | 0.965 (inactive)
O=S(Cc1ccc(Cl)cc1)c1ccc(Cl)cc1 (stereo not drawn) | 0.946 (inactive)
O=C(O)c1ccc(Cl)cc1Cl | 1.01 (inactive)
Nc1ccc(S(=O)(=O)Nc2cnc3ccccc3n2)cc1 | 0.946 (inactive)
COC(=O)c1ccc(CNS(C)(=O)=O)cc1S(=O)(=O)NC(=O)Nc1nc(OC)cc(OC)n1 | 0.991 (inactive)
CC(C)(NC(=O)NCc1ccccc1Cl)c1ccccc1 | 1.02 (inactive)
CCC(C)Nc1nc(N)nc(Cl)n1 (stereo not drawn) | 1.01 (inactive)
Cc1cccc(C)c1N(C(=O)CCl)C1CCOC1=O (stereo not drawn) | 0.647 (active)
CC(C)(NC(=O)C(Br)C(C)(C)C)c1ccccc1 (stereo not drawn) | 0.971 (inactive)
O=C(O)Cc1cccc2ccccc12 | 1 (inactive)
NC(Cn1cncn1)C(=O)O (stereo not drawn) | 1 (inactive)
CCc1nc2ncnn2c(N)c1CCCCCC(=O)O.Cl | 0.988 (inactive)
Cn1cc(C(=O)Nc2ccccc2-c2cc(F)c(F)c(F)c2)c(C(F)F)n1 | 0.93 (inactive)
